The values that follow come from PubChem BioAssay (EPA / NIEHS).

Inconclusive results are not listed. Active and inactive are the calls of the source. Rule for the calls, unless noted: active = hit-call score of the fitted dose curve at least 0.9, where 1 is the maximum; inconclusive = response in the unintended direction; inactive = score below 0.9.

Read-out in assay [1]: Thyroid Hormone Responsive (THRSP), THRSP (gene 7069)
Description: LTEA_HepaRG_THRSP: Life Technologies and Expression Analysis (LTEA) Assay for Thyroid Hormone Responsive (THRSP) using HepaRG (AID 2283536; active = hit-call score of the fitted dose curve at least 0.9, where 1 is the maximum; inactive = score below 0.9). Conditions: mRNA level, 48 h; actives raise or lower the signal. The gist of the method:
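Differentiated HepaRG cells treated 48 h in serum-free induction medium with 8 half-log concentrations up to 100 uM (0.5% DMSO), duplicates. THRSP mRNA by TaqMan qRT-PCR normalised to ACTB, GAPDH, POLR2A; bidirectional fit versus DMSO.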

Read-out in assay [2]: Cellular tumor antigen p53 (Homo sapiens) (UniProt P04637)
Description: LTEA_HepaRG_TP53: Life Technologies and Expression Analysis (LTEA) Assay for Tumor Protein P53 (TP53) using HepaRG (AID 2283537; active = hit-call score of the fitted dose curve at least 0.9, where 1 is the maximum; inactive = score below 0.9). Conditions: mRNA level, 48 h; actives raise or lower the signal. Summed up: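 HepaRG, 48 h exposure, top 100 uM, half-log 8-point, 0.5% DMSO vehicle, duplicates. Read: TP53 mRNA by TaqMan qRT-PCR, normalised to ACTB/GAPDH/POLR2A; bidirectional fit vs DMSO.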

Read-out in assay [3]: UDP glucuronosyltransferase (UGT1A1), UGT1A1 (gene 54658)
Description: LTEA_HepaRG_UGT1A1: Life Technologies and Expression Analysis (LTEA) Assay for UDP glucuronosyltransferase (UGT1A1) using HepaRG (AID 2283538; active = hit-call score of the fitted dose curve at least 0.9, where 1 is the maximum; inactive = score below 0.9). Conditions: mRNA level, 48 h; actives raise or lower the signal. Summed up:
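Human liver HepaRG cultures receive test chemical for 48 h, up to 100 uM in 0.5% DMSO, with phenobarbital induction controls. UGT1A1 mRNA is measured by qRT-PCR and normalized to ACTB, GAPDH and POLR2A.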

Read-out in assay [4]: X-box binding protein 1 (XBP1), XBP1 (gene 7494)
Description: LTEA_HepaRG_XBP1: Life Technologies and Expression Analysis (LTEA) Assay for X-box binding protein 1 (XBP1) using HepaRG (AID 2283540; active = hit-call score of the fitted dose curve at least 0.9, where 1 is the maximum; inactive = score below 0.9). The following applies: mRNA level, 48 h; actives raise or lower the signal. The gist of the method:
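XBP1 transcript by qRT-PCR (housekeeping-normalized: ACTB, GAPDH, POLR2A) after 48 h chemical treatment of HepaRG cells, 8-point half-log series topping at 100 uM, vehicle 0.5% DMSO. Gain and loss of signal fitted relative to DMSO.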

Assay [5] in a line: LTEA_HepaRG_LDH_cytotoxicity: Cytotoxicity Assessment in the Life Technologies and Expression Analysis (LTEA) Assay (AID 2283563).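 For AC50: LDH activity released into spent culture medium as a marker of cell death.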 The gist of the method:
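LDH release into culture medium read after 48 h chemical treatment of HepaRG cells. Duplicate wells, eight-point half-log series topping at 100 uM, 0.5% DMSO vehicle and baseline.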

A short description of assay [6]: ATG_XTT_Cytotoxicity: Cytotoxicity Assessment in the Attagene TRANS-FACTORIAL HepG2 Assay (AID 2283584). The gist of the method: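 Viability endpoint from XTT after 24 h chemical exposure of reporter-transfected human HepG2 liver cells; signal loss fitted relative to DMSO negative control.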
Assay [7] can be described thus: TOX21_p53_BLA_p2_viability: Viability Assessment in the Tox21 HCT-116 p53 Agonism Beta-lactamase Assay, Phase 2 (AID 2283591).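 Note: compound exposure lasted 16 h at 37 °C; actives lower the ATP signal meaning cytotoxicity.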 The gist of the method:
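HCT116 p53-bla cells, 4000/well, dosed after 5 h plating (217-fold dilution of DMSO stocks) and incubated 16 h at 37C. Viability taken as cellular ATP by CellTiter-Glo luminescence after 30 min RT; signal loss marks cytotoxicity.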

Assay [8] can be described thus: TOX21_p53_BLA_p3_viability: Viability Assessment in the Tox21 HCT-116 p53 Agonism Beta-lactamase Assay, Phase 3 (AID 2283593).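 Note: cells exposed to compound for 16 h before reading.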 Summed up: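 HCT116 cells, 4000/well, dosed 5 h after plating by pin transfer (217-fold dilution from DMSO stock) and incubated 16 h at 37C, 5% CO2. Viability read as ATP luminescence with CellTiter-Glo after 30 min at room temperature.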

Assay [9] concerns the target Cellular tumor antigen p53 (Homo sapiens) (UniProt P04637). Description: TOX21_p53_BLA_p3_ratio: Tox21 HCT-116 p53 Agonism Beta-lactamase Assay, Ratio, Phase 3 (AID 2283596). The gist of the method:
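HCT116 p53-bla cells (4000/well) given compound in DMSO (217-fold dilution) after 5 h, incubated 16 h at 37C. CCF4-AM substrate 2 h at room temperature; 460/530 nm emission ratio, gain fitted against DMSO.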

The nature of assay [10]: TOX21_p53_BLA_p4_viability: Viability Assessment in the Tox21 HCT-116 p53 Agonism Beta-lactamase Assay, Phase 4 (AID 2283597).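 Note: hits lower the luminescence signal meaning cytotoxicity.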 The gist of the method:
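Following a 16 h exposure at 37C, the treated HCT116 wells were first read for the FRET ratio. They were then lysed with CellTiter-Glo, and ATP luminescence was recorded after 30 min at room temperature.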

Assay [11] addresses Cellular tumor antigen p53 (Homo sapiens) (UniProt P04637). Description: TOX21_p53_BLA_p5_ratio: Tox21 HCT-116 p53 Agonism Beta-lactamase Assay, Ratio, Phase 5 (AID 2283599). Summed up: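 HCT-116 p53-bla cells (4000/well) plated 5 h, dosed with compound (217-fold DMSO dilution) for 16 h at 37 C; CCF4-AM substrate 2 h at room temperature. Activity is the 460/530 nm emission ratio (405 nm excitation), fitted in gain-of-signal direction versus DMSO.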

Assay [12] can be described thus: TOX21_p53_BLA_p5_viability: Viability Assessment in the Tox21 HCT-116 p53 Agonism Beta-lactamase Assay, Phase 5 (AID 2283600). Summed up:
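After the 460/530 nm beta-lactamase measurement, the wells received an ATP-detection luciferase reagent; signal was read 30 min later at RT. Compound treatment lasted 16 h on cells pre-incubated 5 h post-seeding.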

The target of assay [13] is Cellular tumor antigen p53 (Homo sapiens) (UniProt P04637). Description: TOX21_p53_BLA_p4_ratio: Tox21 HCT-116 p53 Agonism Beta-lactamase Assay, Ratio, Phase 4 (AID 2283601). Summed up: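 HCT-116 p53 beta-lactamase reporter cells (4000/well) preincubated 5 h, then compound (217-fold dilution of DMSO stock) for 16 h at 37C. CCF4-AM substrate added 2 h at room temperature; 460/530 nm emission ratio fitted upward versus DMSO.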

Assay [14] in a line: Tanguay_ZF_120hpf_MORT_legacy: (Legacy) Oregon State University Tanguay Lab 120 Hour Post-fertilization zebrafish Assay for Mortality (AID 2283633).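 For AC50: fitted as increase in binary mortality versus DMSO negative control.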 Summed up: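 Static waterborne exposure from 6 to 120 hpf at 28C of single dechorionated wild-type (5D) embryos per well, 0.64% DMSO final. Death recorded present/absent by brightfield at 24 and 120 hpf.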
The nature of assay [15]: Tanguay_ZF_120hpf_AXIS_legacy: (Legacy) Oregon State University Tanguay Lab 120 Hour Post-fertilization zebrafish Assay for Body Axis Malformation (AID 2283635).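 For AC50: potency for an increased fraction of larvae scored with body axis malformation.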 Summed up: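 Binary scoring of axis defects at 120 hpf under brightfield, fitted positive versus DMSO. Tropical 5D embryos, chorion removed by pronase at 4 hpf, were singly exposed in sealed, dark plates at 28C from 6 hpf; DMSO 0.64% final.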

The nature of assay [16]: Tanguay_ZF_120hpf_EYE_legacy: (Legacy) Oregon State University Tanguay Lab 120 Hour Post-fertilization zebrafish Assay for Eye Malformation (AID 2283636).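 Note: binary presence or absence of eye malformation scored by brightfield in 120 hpf larvae.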 Summed up: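 Dechorionated Tropical 5D zebrafish embryos, one per well from 6 hpf, static exposure to 120 hpf at 28C, 0.64% DMSO. Eye malformation scored present/absent by brightfield; dead embryos not scored.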
The nature of assay [17]: Tanguay_ZF_120hpf_SNOU_legacy: (Legacy) Oregon State University Tanguay Lab 120 Hour Post-fertilization zebrafish Assay for Snout Malformation (AID 2283637). Summed up:
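Dechorionated tropical 5D wild-type zebrafish embryos exposed statically from 6 to 120 hpf at 28C, one per well, in 0.64% DMSO. Snout malformation scored as present/absent by brightfield at 120 hpf; dead embryos not scored.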

Read-out in assay [18]: UDP glucuronosyltransferase (UGT1A6), UGT1A6 (gene 54578)
As to the kind of experiment: LTEA_HepaRG_UGT1A6: Life Technologies and Expression Analysis (LTEA) Assay for UDP glucuronosyltransferase (UGT1A6) using HepaRG (AID 2283539; active = hit-call score of the fitted dose curve at least 0.9, where 1 is the maximum; inactive = score below 0.9). Conditions: mRNA level, 48 h; actives raise or lower the signal. The gist of the method:
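Expression was quantified by TaqMan qRT-PCR on Fluidigm arrays with ACTB/GAPDH/POLR2A normalization and bidirectional fitting against 0.5% DMSO. HepaRG cells (~100,000/well) were treated in duplicate for 48 h at eight half-log concentrations up to 100 uM in serum-free induction medium.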

Assay [19] in a line: Tanguay_ZF_120hpf_YSE_legacy: (Legacy) Oregon State University Tanguay Lab 120 Hour Post-fertilization zebrafish Assay for Yolk Sac Edema (AID 2283634).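 For AC50: actives raise the incidence of yolk sac edema above the DMSO baseline.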 The gist of the method:
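Presence or absence of yolk sac edema was recorded at 120 hpf in surviving larvae. These were wild-type Tropical 5D embryos, chorion removed at 4 hpf, held in static exposure at 28C from 6 hpf with 0.64% DMSO vehicle.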

Assay [20] deals with Cellular tumor antigen p53 (Homo sapiens) (UniProt P04637). As to the kind of experiment: TOX21_p53_BLA_p2_ratio: Tox21 HCT-116 p53 Agonism Beta-lactamase Assay, Ratio, Phase 2 (AID 2283592). Summed up:
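Gain-of-signal p53 agonism was scored from the beta-lactamase FRET ratio (460/530 nm, 405 nm excitation) in HCT116 cells treated 16 h at 37C, 5% CO2, with DMSO serving as negative control and baseline.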

Cellular tumor antigen p53 (Homo sapiens), sequence (P04637 whole entry, looked up): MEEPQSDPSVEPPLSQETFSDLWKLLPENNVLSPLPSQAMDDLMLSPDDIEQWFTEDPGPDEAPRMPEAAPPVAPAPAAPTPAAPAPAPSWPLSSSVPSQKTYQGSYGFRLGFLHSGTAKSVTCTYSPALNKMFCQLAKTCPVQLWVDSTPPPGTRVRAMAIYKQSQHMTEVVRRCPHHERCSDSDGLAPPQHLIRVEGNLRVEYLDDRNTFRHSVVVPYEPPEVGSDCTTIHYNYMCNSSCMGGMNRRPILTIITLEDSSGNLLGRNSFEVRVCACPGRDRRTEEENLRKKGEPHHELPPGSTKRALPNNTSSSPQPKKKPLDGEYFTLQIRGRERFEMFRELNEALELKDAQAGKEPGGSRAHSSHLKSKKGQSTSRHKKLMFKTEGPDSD

`Nc1ccc(S(=O)(=O)c2ccc(N)cc2)cc1`: the compound was classed as inactive in assay [1], in [2], in [3], in [4], in assay [5] and in [6]. Also, the compound was classed as inactive in assay [7], in [8], in assay [9], in assay [10], in assay [11] and in assay [12]. The outcome in assay [13], in assay [14], in assay [15], in [16] and in assay [17] was inactive.
For `CC(C)(C)c1cc(O)c(C(C)(C)C)cc1O`, the AC50 was 78.9 µM (active) in assay [1]; 86.7 µM (active) in [2]; 89.2 µM (active) in assay [3]; 91.3 µM (active) in assay [18]; 73.5 µM (active) in [5]; 71.6 µM (active) in assay [9]. The concentration at half-maximal activity (AC50) is 69 µM (active) in assay [10]; 90.5 µM (active) in [11]; 11 µM (active) in [14]; 25.7 µM (active) in [19]; 25.7 µM (active) in [15]; 35.6 µM (active) in assay [17]. Besides, the compound was called inactive in assay [4], in [7], in assay [8], in [12], in assay [13] and in [16].
For `COC(=O)c1ccc(O)cc1`, the result in [1], in [2], in assay [3], in assay [4], in assay [5] and in assay [6] was inactive. The result in [7], in assay [20], in [8], in assay [9], in assay [10] and in assay [11] was inactive. Besides, the compound was classed as inactive in assay [12], in assay [13], in [14], in assay [19], in assay [15] and in assay [16]. In addition, in [17], the result was inactive.
Take `CCCCCCCCCCCC(=O)OC`: the call in [1], in [2], in [3], in assay [4], in [5] and in assay [6] was inactive. Also, the compound was called inactive in assay [7], in [20], in assay [8], in assay [9], in assay [11] and in [12]. Besides, the outcome in [13], in assay [14], in [19], in assay [15], in assay [16] and in assay [17] was inactive.
With `CCCCOC(=O)CCCCCCCCC(=O)OCCCC`, the compound was classed as inactive in assay [1], in [2], in assay [3], in [18], in assay [4] and in [5]. Moreover, the compound was called inactive in assay [8], in assay [10], in assay [13], in assay [14], in assay [19] and in assay [16]. In addition, the compound was called inactive in [17].
For the compound `CC(=O)OCCOCCOCCOC(C)=O`, the result in assay [1], in assay [2], in [3], in assay [4], in assay [5] and in [6] was inactive. The call in [7], in [8], in [9], in assay [10], in assay [11] and in assay [13] was inactive. The compound was classed as inactive in assay [14], in [19], in assay [15], in [16] and in [17].
Take `CCNc1cccc(C)c1`: the compound was classed as inactive in assay [1], in [2], in [3], in [4], in assay [5] and in assay [6]. The call in assay [7], in [20], in assay [8], in assay [9], in assay [10] and in assay [11] was inactive. Moreover, the outcome in assay [12], in assay [13], in [14], in [19], in assay [15] and in assay [16] was inactive. In assay [17], the call was inactive.
